Measured values as given in ChEMBL document CHEMBL1961873, “Compounds: GSK PKIS; Assays: Nanosyn kinase panel” (2012).
Several values for one entry are separate records, joined by “and”; a condition that tells them apart may be missing. Equal entries are not always repeated.

Assays:
[1] = molecular target: T1, Aurora kinase A (Homo sapiens) (UniProt O14965); conditions: at 1 µM;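 further: values are mean percent inhibition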
T1 sequence (whole entry): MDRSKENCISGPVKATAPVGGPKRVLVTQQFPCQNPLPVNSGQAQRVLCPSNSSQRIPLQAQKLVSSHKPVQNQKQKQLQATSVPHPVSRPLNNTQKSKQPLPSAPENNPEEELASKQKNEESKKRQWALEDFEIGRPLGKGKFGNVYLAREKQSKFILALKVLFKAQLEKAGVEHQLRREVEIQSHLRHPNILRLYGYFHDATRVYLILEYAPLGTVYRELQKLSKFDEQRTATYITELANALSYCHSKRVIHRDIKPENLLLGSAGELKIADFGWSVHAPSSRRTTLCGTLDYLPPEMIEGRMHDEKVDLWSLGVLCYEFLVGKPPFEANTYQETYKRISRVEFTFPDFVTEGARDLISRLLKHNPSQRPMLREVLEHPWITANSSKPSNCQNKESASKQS

[2] = molecular target: Aurora kinase B (Homo sapiens) (UniProt Q96GD4); conditions: at 0.1 µM
Sequence of Aurora kinase B (Homo sapiens) (Q96GD4 whole entry): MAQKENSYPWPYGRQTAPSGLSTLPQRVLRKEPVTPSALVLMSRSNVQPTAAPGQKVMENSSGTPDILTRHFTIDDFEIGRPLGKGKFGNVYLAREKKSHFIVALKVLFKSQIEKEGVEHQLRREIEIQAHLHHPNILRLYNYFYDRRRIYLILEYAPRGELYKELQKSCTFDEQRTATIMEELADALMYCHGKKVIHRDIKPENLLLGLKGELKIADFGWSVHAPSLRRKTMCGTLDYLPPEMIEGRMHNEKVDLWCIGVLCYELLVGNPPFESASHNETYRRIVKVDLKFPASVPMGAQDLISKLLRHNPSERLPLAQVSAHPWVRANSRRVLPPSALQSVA

[3] = molecular target: Aurora kinase B (Homo sapiens) (UniProt Q96GD4); conditions: at 1 µM
[4] = molecular target: T2, Aurora kinase C (Homo sapiens) (UniProt Q9UQB9); conditions: at 0.1 µM
T2 sequence (whole entry): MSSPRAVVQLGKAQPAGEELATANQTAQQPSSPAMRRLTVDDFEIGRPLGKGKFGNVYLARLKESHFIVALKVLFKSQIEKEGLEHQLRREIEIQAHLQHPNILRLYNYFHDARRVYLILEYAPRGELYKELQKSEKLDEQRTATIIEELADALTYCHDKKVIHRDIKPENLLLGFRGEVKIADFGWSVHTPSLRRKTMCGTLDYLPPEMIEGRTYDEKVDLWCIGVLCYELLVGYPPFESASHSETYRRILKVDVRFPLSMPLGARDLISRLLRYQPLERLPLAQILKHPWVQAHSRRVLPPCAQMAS

[5] = molecular target: T2, Aurora kinase C (Homo sapiens); conditions: at 1 µM
[6] = molecular target: Serine/threonine-protein kinase 10 (Homo sapiens) (UniProt O94804); conditions: at 0.1 µM
Sequence of Serine/threonine-protein kinase 10 (Homo sapiens) (O94804 whole entry, looked up): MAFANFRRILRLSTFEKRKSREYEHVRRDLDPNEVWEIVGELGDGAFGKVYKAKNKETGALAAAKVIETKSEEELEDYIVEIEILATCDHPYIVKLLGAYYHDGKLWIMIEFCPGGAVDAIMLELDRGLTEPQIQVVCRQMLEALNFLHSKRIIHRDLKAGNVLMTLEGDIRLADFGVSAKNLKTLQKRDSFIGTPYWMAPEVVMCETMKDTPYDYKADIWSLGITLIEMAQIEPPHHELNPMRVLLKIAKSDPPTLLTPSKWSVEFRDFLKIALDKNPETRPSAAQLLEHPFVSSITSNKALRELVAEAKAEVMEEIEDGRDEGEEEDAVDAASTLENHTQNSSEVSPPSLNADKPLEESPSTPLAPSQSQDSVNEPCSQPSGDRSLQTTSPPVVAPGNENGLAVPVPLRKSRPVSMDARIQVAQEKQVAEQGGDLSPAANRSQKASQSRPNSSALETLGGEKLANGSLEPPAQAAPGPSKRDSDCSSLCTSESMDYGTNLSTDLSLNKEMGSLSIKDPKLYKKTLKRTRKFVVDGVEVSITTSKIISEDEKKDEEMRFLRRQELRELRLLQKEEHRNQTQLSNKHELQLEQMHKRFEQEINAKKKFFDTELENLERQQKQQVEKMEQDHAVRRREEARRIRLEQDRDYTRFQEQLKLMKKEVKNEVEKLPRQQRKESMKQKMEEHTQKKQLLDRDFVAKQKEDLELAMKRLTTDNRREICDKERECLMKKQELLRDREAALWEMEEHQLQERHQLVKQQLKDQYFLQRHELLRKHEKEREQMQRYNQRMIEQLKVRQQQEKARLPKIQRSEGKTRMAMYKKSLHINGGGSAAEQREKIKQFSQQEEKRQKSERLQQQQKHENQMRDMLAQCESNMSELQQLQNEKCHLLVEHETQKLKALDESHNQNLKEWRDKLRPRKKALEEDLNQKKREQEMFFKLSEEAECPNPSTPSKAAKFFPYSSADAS

[7] = molecular target: Serine/threonine-protein kinase 10 (Homo sapiens) (UniProt O94804); conditions: at 1 µM
[8] = molecular target: T3, Mitogen-activated protein kinase kinase kinase kinase 2 (Homo sapiens) (UniProt Q12851); conditions: at 0.1 µM
T3 sequence (whole entry): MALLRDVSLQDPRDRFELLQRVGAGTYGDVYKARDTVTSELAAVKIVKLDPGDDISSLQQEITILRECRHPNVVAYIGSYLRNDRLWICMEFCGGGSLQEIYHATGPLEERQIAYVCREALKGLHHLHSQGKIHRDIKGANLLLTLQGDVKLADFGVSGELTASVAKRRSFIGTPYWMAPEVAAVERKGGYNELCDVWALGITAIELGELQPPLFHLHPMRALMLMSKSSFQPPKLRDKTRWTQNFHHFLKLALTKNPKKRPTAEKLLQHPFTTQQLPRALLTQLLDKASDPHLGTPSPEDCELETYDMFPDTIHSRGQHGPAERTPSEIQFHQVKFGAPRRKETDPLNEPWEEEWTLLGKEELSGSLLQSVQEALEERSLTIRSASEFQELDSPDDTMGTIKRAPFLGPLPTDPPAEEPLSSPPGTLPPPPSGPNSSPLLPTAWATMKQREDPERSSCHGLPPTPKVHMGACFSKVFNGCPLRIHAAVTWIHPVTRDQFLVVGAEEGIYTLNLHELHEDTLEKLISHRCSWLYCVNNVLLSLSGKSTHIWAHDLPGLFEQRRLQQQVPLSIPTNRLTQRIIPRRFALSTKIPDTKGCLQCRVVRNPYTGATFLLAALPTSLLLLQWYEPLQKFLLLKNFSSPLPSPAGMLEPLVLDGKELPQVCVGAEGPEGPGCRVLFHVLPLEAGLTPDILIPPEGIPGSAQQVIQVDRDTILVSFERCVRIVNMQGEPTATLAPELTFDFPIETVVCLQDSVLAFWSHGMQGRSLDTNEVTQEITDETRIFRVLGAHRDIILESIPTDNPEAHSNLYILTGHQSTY

[9] = molecular target: T3, Mitogen-activated protein kinase kinase kinase kinase 2 (Homo sapiens); conditions: at 1 µM
[10] = molecular target: Mitogen-activated protein kinase kinase kinase kinase 4 (Homo sapiens) (UniProt O95819); conditions: at 0.1 µM
Sequence of Mitogen-activated protein kinase kinase kinase kinase 4 (Homo sapiens) (O95819 2-1239 limits assumed): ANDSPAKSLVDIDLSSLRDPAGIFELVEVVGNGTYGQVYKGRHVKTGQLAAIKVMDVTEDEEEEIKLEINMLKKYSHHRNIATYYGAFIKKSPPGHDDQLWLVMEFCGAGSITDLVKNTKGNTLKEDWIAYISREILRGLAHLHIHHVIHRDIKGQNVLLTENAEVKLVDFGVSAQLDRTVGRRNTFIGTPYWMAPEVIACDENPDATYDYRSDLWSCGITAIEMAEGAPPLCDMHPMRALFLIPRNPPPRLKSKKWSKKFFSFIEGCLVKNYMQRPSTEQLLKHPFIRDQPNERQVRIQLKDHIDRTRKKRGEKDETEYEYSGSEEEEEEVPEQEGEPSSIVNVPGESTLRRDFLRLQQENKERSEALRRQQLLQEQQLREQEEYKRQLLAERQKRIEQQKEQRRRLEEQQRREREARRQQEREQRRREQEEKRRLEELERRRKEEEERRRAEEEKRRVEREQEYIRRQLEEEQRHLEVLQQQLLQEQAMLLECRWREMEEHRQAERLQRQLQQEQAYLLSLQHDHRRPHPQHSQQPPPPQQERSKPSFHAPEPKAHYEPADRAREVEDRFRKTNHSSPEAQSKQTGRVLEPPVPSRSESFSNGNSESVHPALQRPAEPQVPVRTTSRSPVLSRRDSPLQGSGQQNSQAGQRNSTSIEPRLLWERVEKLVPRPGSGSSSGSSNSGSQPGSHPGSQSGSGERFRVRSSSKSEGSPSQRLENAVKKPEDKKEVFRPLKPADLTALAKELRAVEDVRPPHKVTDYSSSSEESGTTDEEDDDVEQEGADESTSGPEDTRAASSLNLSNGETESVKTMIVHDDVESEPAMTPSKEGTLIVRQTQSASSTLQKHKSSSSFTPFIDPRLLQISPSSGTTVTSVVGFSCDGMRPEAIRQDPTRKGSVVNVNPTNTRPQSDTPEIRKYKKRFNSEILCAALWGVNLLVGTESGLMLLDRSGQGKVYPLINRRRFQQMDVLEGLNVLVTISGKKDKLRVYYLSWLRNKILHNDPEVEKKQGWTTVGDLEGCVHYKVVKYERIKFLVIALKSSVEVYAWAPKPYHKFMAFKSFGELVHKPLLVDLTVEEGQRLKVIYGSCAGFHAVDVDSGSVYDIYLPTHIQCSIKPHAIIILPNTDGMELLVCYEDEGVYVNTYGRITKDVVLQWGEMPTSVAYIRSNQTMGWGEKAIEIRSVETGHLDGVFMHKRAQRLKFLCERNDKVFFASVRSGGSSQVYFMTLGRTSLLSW

Compound	inhibition [1]	inhibition [2]	inhibition [3]	inhibition [4]	inhibition [5]	inhibition [6]	inhibition [7]	inhibition [8]	inhibition [9]	inhibition [10]
CS(=O)(=O)CCNCc1ccc(-c2ccc3ncnc(Nc4ccc(OCc5ccccc5)cc4)c3c2)o1	7.7%	4.74%	10%	2.17%	7.65%	5.66%	7.82%	0.28%	1.58%	3.5%
CN1CCN(Cc2ccc(-c3cc4ncnc(Nc5ccc(OCc6cccc(F)c6)c(Cl)c5)c4s3)o2)CC1	6.51% and 11.8%	16% and 13%	45.6% and 53%	4.18% and 3.42%	26.1% and 40.5%	17.4% and 22.1%	56.8% and 67%	2.1% and 1.95%	13% and 8.01%	2.96% and 6.93%
Cc1nnc(-c2cccc(-c3ccc(C(=O)NCC4CC4)cc3)c2)o1	7.79%	3.21%	3.09%	1.3%	-4.74%	6.23%	7.39%	1.46%	3.14%	7.44%
CC1=C(C(=O)Nc2ccc3[nH]nc(C)c3c2)C(c2ccc(C(F)(F)F)cc2)CC(=O)N1 (stereo not given)	88.3%	7.45%	45.7%	7.71%	78.2%	2.01%	4.46%	0.76%	3.74%	4.23%
COc1cccc(-n2ncc3c(N/N=C/c4ccc(C(=O)NCCN(C)C)cc4)ncnc32)c1	62.7%	7.23%	38.6%	5.58%	57%	23%	61.2%	3.89%	21.8%	31.3%
N#Cc1ccc2c(-c3ccnc(NC4CC4)n3)c(-c3ccc(F)cc3)nn2c1	0.56%	0.7%	-0.38%	0.81%	5.38%	2.63%	4.13%	0.19%	2.06%	5.83%
CCOc1ccc2c(-c3ccnc(Nc4cc(OC)cc(C(F)(F)F)c4)n3)cnn2n1	13%	2.18%	8.92%	1.08%	4.09%	-0.06%	3.44%	0.08%	2.69%	1.85%
COc1cc2c(cc1Nc1nc(Nc3cccc(F)c3C(N)=O)c3cc[nH]c3n1)N(C(=O)CN1CCN(C(C)C)CC1)CC2	0.34%	1.62%	2.41%	-0.27%	3.25%	2.03%	5.12%	1.69%	11.3%	0.45%
CNC(=O)c1cncc(/C=C/c2ccccc2C)c1	9.59%	3.77%	-0.01%	2.1%	-3.67%	6.73%	9.43%	0.94%	2.16%	8.34%
CS(=O)(=O)Nc1ccc(-c2cc(-c3ccccc3)cc(C(N)=O)c2N)cc1	1.71%	1.93%	5.23%	0.13%	4.66%	2.01%	4.84%	-1.83%	1.34%	3.1%
NS(=O)(=O)c1cccc(N/C=C2\C(=O)Nc3ccccc32)c1	47.6%	6.68%	40.5%	7.7%	76.7%	4.31%	9.72%	4.14%	28.9%	23.3%
Fc1cccc(COc2ccc(Nc3ncncc3C#Cc3ccccc3)cc2Cl)c1	9%	-1.58%	6%	1.15%	-2.38%	2.78%	11.7%	0.81%	0.54%	6.19%
N#Cc1cccc(Nc2ncc(-c3ccccc3)o2)c1	11.6%	4.81%	1.97%	1.44%	5.62%	2.27%	3.84%	0.79%	2.94%	4.93%
Cc1ccc(-c2cc3c(NC(=O)C4CC4)ncnc3o2)cc1	15.8%	5.78%	17.5%	2.4%	19.2%	2.34%	15.1%	0.9%	2.12%	6.07%
CCN1CCC(C(=O)Nc2n[nH]c3nnc(-c4cccc(F)c4F)cc23)CC1	0.34%	-0.39%	3.97%	0.94%	5.27%	-0.44%	-0.07%	2.45%	3.52%	3.47%
Cc1cc(O)cc(C)c1/C=C/c1cncc(C(N)=O)c1	11.7%	2.21%	7.09%	8.73%	1.85%	4.97%	20.2%	2.32%	8.96%	4.83%

Compound	inhibition [1]	inhibition [2]	inhibition [3]	inhibition [4]	inhibition [5]	inhibition [6]	inhibition [7]	inhibition [8]	inhibition [9]	inhibition [10]
CCn1c(-c2nonc2N)nc2cncc(C(=O)NCCNC)c21	5.14%	2.77%	1.83%	0.6%	5.56%	11.8%	18%	0.67%	3.62%	4.46%
Nc1nonc1-c1nc2cnccc2n1C1CC1	10.7% and -0.07%	5.82% and -0.78%	11.3% and 1.86%	4.22% and -3.73%	11.6% and -0.49%	7.02% and 3.14%	15.1% and 14.1%	3.53% and 3.38%	14.3% and 12.8%	11.1% and 7.77%
COC(=O)Nc1nc2ccc(Oc3ccc(NC(=O)Nc4cc(C(F)(F)F)ccc4F)cc3)cc2s1	7.02%	5.4%	30.8%	9.05%	50.4%	24.5%	55.4%	10.7%	28.6%	2.18%
COc1cccc(Nc2nccc(-c3cnn4ncccc34)n2)c1	86.4%	26.7%	72.3%	33.2%	97.3%	4.01%	17.4%	17.1%	60.1%	14.8%
O=C(Nc1n[nH]c2nnc(-c3cccnc3)cc12)C1CC1	0.07%	0.12%	3.67%	-1.84%	3.75%	-0.21%	0.78%	0.63%	1.06%	3.78%
Nc1nccc(-c2c(-c3ccc(F)cc3)ncn2C2CCNCC2)n1	2.76% and 3.22%	-5.29% and 2.13%	-0.57% and 3.55%	-7.14% and -0.01%	-5.53% and -3.08%	-0.78% and 0.07%	4.14% and -0.32%	-0.37% and 2%	4.6% and 3.83%	-1.38% and 3.46%
O=C1Nc2ccccc2/C1=C1\CCc2cc(O)ccc21	70.9%	44.8%	80.5%	53.7%	93.4%	6.67%	16.1%	12.1%	52.6%	23.3%
CNC(=O)c1ncccc1Nc1nc(Nc2cc3c(cc2OC)CCCN3C(=O)CN(C)C)nc2[nH]ccc12	6.59%	3.79%	8.73%	2.36%	4.16%	7.25%	4.81%	1.56%	4.18%	4.22%
CN(C)CCNC(=O)Nc1ccc(N(C)c2ccnc(Nc3ccc(CS(C)(=O)=O)cc3)n2)cc1	79%	21.6%	69.1%	21.9%	94.5%	7.91%	36.7%	0.59%	2.02%	4.07%
c1cnn2ncc(-c3ccnc(NCCCN4CCOCC4)n3)c2c1	8.82%	2.38%	5.43%	-0.51%	1.86%	4.84%	1.98%	-0.2%	1.94%	4.7%
COc1cc(Nc2ncc(-c3ccccc3)o2)cc(OC)c1	30.3%	5%	19.7%	3.27%	29.6%	8.54%	12.9%	0.95%	7.2%	7.08%
CC1(C)CC(n2cnc(-c3ccc(F)cc3)c2-c2ccnc(N)n2)CC(C)(C)N1	4.57%	3.04%	-0.43%	-0.39%	-1.87%	1.32%	6.74%	1.36%	2.09%	2.07%
CC(C)c1ccc(-c2cc(-c3c[nH]nc3-c3ccccn3)ccn2)cc1	3.72%	0.9%	5.53%	1.22%	-0.07%	0.88%	0.62%	1.5%	3.27%	10.9%
NC(=O)c1ccc2c(-c3ccnc(NCCCO)n3)c(-c3ccc(F)cc3)nn2c1	3.29%	2.54%	0.26%	0.74%	6.84%	5.04%	12.3%	1.47%	7.29%	9.85%
COc1ccc(-c2nn3ncccc3c2-c2ccnc(Nc3ccc(F)c(F)c3)n2)cc1	28.5%	4.36%	14.3%	1.75%	6.44%	7.15%	23.5%	2.1%	1.49%	8.56%
